Some test systems named below: MAPKAPK5; MARK1; MARK2; MARK3; MARK4; MAST1; MELK; MERTK; MET; MKK7; MKNK1; MKNK2.
What all share (conditions): concentration: 1 μM,replicates: in singlicate; n = 1
In a further experiment the test system is T1, MEK1.
T1 construct: gene MAP2K1

The test system of another experiment is T2, MEK2.
T2 construct: gene MAP2K2

The subject of a further experiment is T3, MEK3.
T3 construct: gene MAP2K3

A further experiment relates to T4, MEK4.
T4 construct: gene MAP2K4

The subject of the next experiment is T5, MEK5.
T5 construct: gene MAP2K5

The test system of another experiment is T6, MEK6.
T6 construct: gene MAP2K6

For a further experiment, the system named is T7, MINK.
T7 construct: gene MINK1

The subject of a further experiment is T8, MLCK.
T8 construct: gene MYLK3

Nine molecules from paper PMC5540273 (PLoS ONE, 2017) can be followed below.
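Also: KINOMEscan kinase panel screen.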

Regarding `COc1cc2nccc(Nc3ccc(Oc4ccccc4)cc3)c2cc1OC.Cl` [GI261656], the “%Inh” value worked out at 0% in the experiment on MAPKAPK5; 0% in the experiment on MARK1; 0% with MARK2; 0% in the experiment with MARK3; 0% in the experiment on MARK4; 3% in the experiment with MAST1. Besides, the “%Inh” value was 96.9% with MEK1; 92.5% in the experiment with MEK2; 0% with MEK3; 11% in the experiment on MEK4; 99.9% with MEK5; 0% in the experiment on MEK6. Further, the “%Inh” value is given as 3% in the experiment on MELK; 12% with MERTK; 0% with MET; 0% in the experiment on MINK; 0% in the experiment on MKK7; 0% in the experiment with MKNK1. The “%Inh” value in the experiment on MKNK2 turned out to be 27%; in the experiment with MLCK, 0%.

With `O=C(Nc1ccccc1)c1cccc(Oc2ccc3nccn3n2)c1`, the “%Inh” value is listed as 4% in the experiment on MAPKAPK5; 0% in the experiment with MARK1; 6% in the experiment on MARK2; 0% in the experiment with MARK3; 10% in the experiment with MARK4; 0% with MAST1. Also, the “%Inh” value in the experiment on MEK1 stood at 0%; in the experiment on MEK2, 6%; in the experiment with MEK3, 13%; in the experiment on MEK4, 0%; in the experiment with MEK5, 9%; with MEK6, 0%. For the same molecule, the “%Inh” value in the experiment with MELK turned out to be 11%; in the experiment on MERTK it was 0%; in the experiment with MET it was 0%; in the experiment with MINK, 6%; in the experiment on MKK7 it was 0%; with MKNK1, 7%. Further, the “%Inh” value with MKNK2 was determined as 6%; in the experiment on MLCK it was 1%.

As for `C[C@@H]1CNc2c(sc3ccc4nc(-c5ccc(O)cc5)ccc4c23)C(=O)N1`, the “%Inh” value is on record as 99.9% in the experiment on MAPKAPK5; 26% with MARK1; 7% in the experiment with MARK2; 17% in the experiment on MARK3; 17% with MARK4; 48% with MAST1. The “%Inh” value with MEK1 turned out to be 1%; with MEK2 it was 23%; in the experiment on MEK3 it was 51%; with MEK4 it was 0%; in the experiment on MEK5, 67%; in the experiment on MEK6 it was 13%. Further, the “%Inh” value was determined as 0% in the experiment on MELK; 62% in the experiment with MERTK; 92.7% in the experiment on MET; 61% in the experiment with MINK; 0% in the experiment with MKK7; 27% with MKNK1. Also, the entries for the “%Inh” value in the experiment on MKNK2 and in the experiment on MLCK were 34% and 52%, respectively.

Consider `CCCC(=O)Nc1n[nH]c2ncccc12` [SB-601436], for which the “%Inh” value with MAPKAPK5 is 5%; in the experiment on MARK1, 0%; in the experiment with MARK2 it was 0%; with MARK3, 0%; in the experiment on MARK4, 0%; in the experiment with MAST1 it was 0%. Besides, the “%Inh” value in the experiment on MEK1 is on record as 0%; in the experiment on MEK2 it was 13%; with MEK3, 21%; in the experiment on MEK4, 14%; in the experiment on MEK5, 0%; with MEK6, 0%. Also, the “%Inh” value came out at 0% in the experiment with MELK; 5% with MERTK; 0% in the experiment with MET; 0% with MINK; 0% with MKK7; 0% with MKNK1. The “%Inh” value in the experiment on MKNK2 was found to be 11%; in the experiment on MLCK, 0%.

Consider `C[C@@H]1CNc2c(sc3ccc4nc(-c5ccncc5)ccc4c23)C(=O)N1`, for which the “%Inh” value in the experiment on MAPKAPK5 came to 100%; in the experiment with MARK1 it was 0%; with MARK2, 0%; in the experiment with MARK3 it was 0%; in the experiment on MARK4, 0%; with MAST1, 12%. Besides, the “%Inh” value with MEK1 is listed as 0%; in the experiment on MEK2, 0%; with MEK3, 13%; with MEK4 it was 0%; in the experiment with MEK5 it was 33%; with MEK6, 0%. Further, the “%Inh” value is 0% with MELK; 100% in the experiment on MERTK; 50% with MET; 28% in the experiment on MINK; 0% in the experiment on MKK7; 0% with MKNK1. In addition, the figures for the “%Inh” value in the experiment on MKNK2 and in the experiment with MLCK were 21% and 54%, respectively.

In the case of `O=c1[nH]cc(-c2ccc(O)cc2)c2sc(-c3ccncc3)cc12` [GSK1033723], the “%Inh” value in the experiment with MAPKAPK5 was determined as 0%; in the experiment with MARK1 it was 0%; in the experiment on MARK2, 0%; in the experiment with MARK3, 0%; in the experiment on MARK4, 1%; in the experiment on MAST1 it was 0%. Further, the “%Inh” value is 0% with MEK1; 0% in the experiment with MEK2; 0% with MEK3; 0% with MEK4; 37% with MEK5; 0% in the experiment on MEK6. For the same molecule, the “%Inh” value in the experiment with MELK came out at 0%; in the experiment on MERTK, 0%; with MET, 0%; with MINK, 0%; in the experiment on MKK7 it was 0%; in the experiment with MKNK1, 12%. In addition, the “%Inh” value in the experiment with MKNK2 turned out to be 26%; with MLCK it was 40%.

Turning to `CS(=O)(=O)Nc1ccc(-c2ccnc3[nH]ccc23)cc1` [GSK993273], the “%Inh” value in the experiment with MAPKAPK5 came out at 0%; in the experiment with MARK1, 0%; in the experiment on MARK2 it was 0%; in the experiment with MARK3 it was 0%; with MARK4, 6%; in the experiment on MAST1, 0%. The “%Inh” value in the experiment with MEK1 was 60%; with MEK2, 71%; with MEK3, 43%; with MEK4 it was 67%; in the experiment on MEK5 it was 67%; in the experiment on MEK6 it was 16%. Moreover, the “%Inh” value with MELK was determined as 51%; with MERTK it was 56%; with MET, 2%; with MINK it was 23%; in the experiment on MKK7 it was 0%; in the experiment with MKNK1 it was 72%. For the same molecule, the “%Inh” value came to 95.9% in the experiment with MKNK2 and 15% with MLCK.

On to `CSc1nccc(-c2c(-c3ccc(F)cc3)ncn2CCCN2CCOCC2)n1.Cl` [SB-217146], for which the “%Inh” value with MAPKAPK5 was found to be 0%; in the experiment on MARK1, 15%; in the experiment with MARK2, 0%; in the experiment with MARK3, 40%; in the experiment with MARK4, 20%; in the experiment with MAST1 it was 6%. Further, the “%Inh” value stood at 30% in the experiment with MEK1; 43% with MEK2; 33% in the experiment on MEK3; 16% in the experiment with MEK4; 36% in the experiment with MEK5; 15% with MEK6. For the same molecule, the “%Inh” value is 0% in the experiment with MELK; 5% in the experiment with MERTK; 0% in the experiment with MET; 26% with MINK; 0% with MKK7; 0% in the experiment on MKNK1. Besides, the “%Inh” value with MKNK2 and with MLCK was 0% each time.

Take `Cl.Cl.NC[C@H](CC1CCCCC1)NC(=O)c1ccc(-c2ccnc3[nH]ccc23)s1` [GSK1581428]: the “%Inh” value is on record as 0% in the experiment with MAPKAPK5; 26% with MARK1; 58% in the experiment with MARK2; 74% with MARK3; 24% in the experiment with MARK4; 0% in the experiment on MAST1. The “%Inh” value in the experiment on MEK1 was 0%; in the experiment on MEK2, 17%; in the experiment with MEK3, 93.8%; in the experiment with MEK4, 54%; in the experiment on MEK5 it was 52%; in the experiment with MEK6, 27%. Also, the “%Inh” value came to 96.4% in the experiment on MELK; 68% with MERTK; 16% in the experiment on MET; 67% in the experiment on MINK; 0% in the experiment with MKK7; 66% in the experiment on MKNK1. Also, the results for the “%Inh” value in the experiment with MKNK2 and with MLCK were 97.6% and 74%, respectively.
